Screens: PubChem BioAssay, National Center for Advancing Translational Sciences (NCATS)
Compounds with a hit are over-represented: about 2.9% of the library has one in this group of screens.
Nrf2 ARE act: qHTS of Nrf2 Activators; AREc32 ARE-luciferase reporter (MCF7-derived line), luminescence, 24 h; Potency, µM (series often up to 46.1 µM), for the others: top-dose activation, most hits filed as activators; 410,000 compounds, 0.31% hits; AID 624171, 2012; also: potency is read from the fitted curve at half-maximal effect; % of control where 0% means no effect; nearly all actives have a fitted effect of over 65% in size
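For detection, Steady-Glo was added and plates sat 30 min at RT; before that, AREc32_Fluc cells grown overnight in OPTI-MEM/5% FBS had been treated with 23 nL compound for 24 hr at 37 deg C.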
Nrf2 block: Nrf2 qHTS screen for inhibitors | 360,000 compounds, 2.1% hits | A549 ARE-Fluc reporter, luciferase luminescence, 18-24 h | AID 504444, 2011 | Potency, µM (titrated, usually from 46 µM), inactives show at the top dose activity change, negative = inhibition, actives largely listed as inhibitors; also: potency is read from the fitted curve at half-maximal effect; % is scaled to controls: 0 for no effect and ±100 for the full control effect; nearly all actives have a fitted effect of over 60% in size
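Nrf2 activity is the BugLite luminescence, read 15 min after reagent at room temperature, following CellTiter-Fluor cytotoxicity readout (30 min, 37C). Compound titrations were applied for 18-24 h to 5000 A549 ARE_Fluc cells/well in 5% FBS OPTI-MEM.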
S2 tox: Viability Counterscreen for Primary qHTS for Inhibitors of ATXN expression. S2 cells (HEK-293 line with an ATXN2-luciferase reporter) viability, CellTiter-Fluor protease fluorescence, 24 h. 400,000 compounds, 0.49% hits. Potency, µM (series often up to 56.7 µM), most hits filed as cytotoxic. AID 651635, 2014; also: potency is read from the fitted curve at half-maximal effect; nearly all actives have a fitted effect of over 40% in size
A549 tox-1: Nrf2 qHTS screen for inhibitors: counterscreen for cytotoxicity. A549 ARE-Fluc cells, CellTiter-Fluor viability, 18-24 h. Potency, µM (top dose mostly 46 µM), inactives show top-dose activity change, negative = cytotoxicity, most hits filed as inhibitors. 390,000 compounds, 0.16% hits. AID 504648, 2011; also: potency is read from the fitted curve at half-maximal effect; % is scaled to controls: 0 for no effect and ±100 for the full control effect
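A549 ARE_Fluc cells in 5% FBS OPTI-MEM were exposed to compounds in concentration-response for 18-24 h at 37 deg C. Viability was read by CellTiter-Fluor fluorescence (Ex 405/Em 525) after 30 min, before the luciferase read.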
ATXN2 expr inh: Primary qHTS for Inhibitors of ATXN expression; HEK-293 ATXN2-luciferase reporter, luminescence, 24 h; Potency, µM (titrated, usually from 57 µM), for the others: at the top dose activity change, negative = inhibition, usual class: inhibitors; 360,000 compounds, 0.72% hits; also: potency is read from the fitted curve at half-maximal effect; % is scaled to controls: 0 for no effect and ±100 for the full control effect; nearly all actives have a fitted effect of over 55% in size
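ATXN2-luciferase reporter cells (luciferase flanked by upstream and downstream ATXN2 gene portions) were treated 24 h at 37 °C with compounds at up to 57 uM. SteadyGlo luminescence gave expression; GF-AFC fluorescence gave viability.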
FLuc enzyme inh: Nrf2 qHTS screen for inhibitors: Purified Fluc Biochemical Counterscreen for Hit Validation | shares compounds with Nrf2 block | 1,400 compounds, 4% hits | Potency, µM (doses to about 57.5 µM), without a hit: at the top dose activity change, negative = inhibition, actives largely listed as inhibitors | purified firefly luciferase, luminescence inhibition; also: potency is read from the fitted curve at half-maximal effect; % is scaled to controls: 0 for no effect and ±100 for the full control effect; nearly all actives have a fitted effect of over 65% in size
Target sequence (P08659 whole entry, looked up): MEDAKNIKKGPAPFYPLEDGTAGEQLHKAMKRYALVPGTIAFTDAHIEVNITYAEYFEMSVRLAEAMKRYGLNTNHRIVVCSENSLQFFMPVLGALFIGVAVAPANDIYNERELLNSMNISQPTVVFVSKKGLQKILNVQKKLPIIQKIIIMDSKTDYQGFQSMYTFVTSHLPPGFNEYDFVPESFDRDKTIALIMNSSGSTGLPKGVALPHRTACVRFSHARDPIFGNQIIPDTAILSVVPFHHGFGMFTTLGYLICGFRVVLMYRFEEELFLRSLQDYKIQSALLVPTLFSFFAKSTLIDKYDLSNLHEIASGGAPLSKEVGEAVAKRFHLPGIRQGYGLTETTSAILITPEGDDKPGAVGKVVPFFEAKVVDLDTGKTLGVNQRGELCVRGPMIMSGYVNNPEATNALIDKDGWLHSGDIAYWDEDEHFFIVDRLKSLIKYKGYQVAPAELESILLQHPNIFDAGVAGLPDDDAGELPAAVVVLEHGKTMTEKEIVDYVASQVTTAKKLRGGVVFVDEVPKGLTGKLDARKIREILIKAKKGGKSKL
A549 tox-2: Nrf2 qHTS screen for inhibitors: A549 ARE-Fluc Cytotoxicity Counterscreen for Hit Validation; shares compounds with Nrf2 block; 1,400 compounds, 2% hits; A549 ARE-Fluc cells, cytotoxicity counterscreen; Potency, µM (highest dose often 46.1 µM), for the others: at the highest dose activity change, negative = cytotoxicity, hits mostly inhibitors;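 also: potency is read from the fitted curve at half-maximal effect; cells exposed to compounds for 18 to 24 hours; % is scaled to controls: 0 for no effect and ±100 for the full control effect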
Nrf2 ARE inh: Nrf2 qHTS screen for inhibitors: Nrf2 A549 ARE-Fluc Confirmation Assay for Hit Validation; A549 ARE-firefly luciferase reporter, luminescence; shares compounds with Nrf2 block; 1,400 compounds, 74% hits; Potency, µM (titrated, usually from 46.1 µM), for inactives: at the top dose activity change, negative = inhibition, most hits filed as inhibitors; also: potency is read from the fitted curve at half-maximal effect; % is scaled to controls: 0 for no effect and ±100 for the full control effect; nearly all actives have a fitted effect of over 65% in size
SK-N-SH 3D tox: qHTS of pediatric cancer cell lines to identify multiple opportunities for drug repurposing: Orthogonal 3D viability screen for SK-N-SH cells; shares compounds with ATXN2 expr inh; SK-N-SH 3D spheroid viability, PI/Hoechst imaging, 72 h; Potency, µM (highest dose often 30.7 µM), actives largely listed as inhibitors; 65 compounds, 70% hits; AID 1347135, 2019
SJ-GBM2 3D tox: qHTS of pediatric cancer cell lines to identify multiple opportunities for drug repurposing: Orthogonal 3D viability screen for SJ-GBM2 cells. shares compounds with ATXN2 expr inh. SJ-GBM2 3D spheroid viability, PI/Hoechst imaging, 72 h. Potency, µM (highest dose often 30.7 µM), usual class: inhibitors. 65 compounds, 80% hits
Daoy 3D tox: qHTS of pediatric cancer cell lines to identify multiple opportunities for drug repurposing: Orthogonal 3D viability screen for Daoy cells; Potency, µM (highest dose often 30.7 µM), usual class: inhibitors; shares compounds with ATXN2 expr inh; Daoy 3D spheroid viability, PI/Hoechst imaging, 72 h; 65 compounds, 50% hits
TC32 3D casp: qHTS of pediatric cancer cell lines to identify multiple opportunities for drug repurposing: Orthogonal 3D caspase screen for TC32 cells; shares compounds with ATXN2 expr inh; TC32 3D spheroids, caspase-3/7 fluorescence imaging, 24 h; Potency, µM (top dose mostly 30.7 µM), usual class: inhibitors; 65 compounds, 30% hits; AID 1347138, 2019
TC32 spheroid: qHTS of pediatric cancer cell lines to identify multiple opportunities for drug repurposing: Orthogonal 3D viability screen for TC32 cells | shares compounds with ATXN2 expr inh | TC32 3D spheroid viability, PI/Hoechst imaging, 72 h | Potency, µM (doses to about 30.7 µM), hits mostly inhibitors | 65 compounds, 60% hits
MG63 spheroid: qHTS of pediatric cancer cell lines to identify multiple opportunities for drug repurposing: Orthogonal 3D viability screen for MG 63 (6-TG R) cells; shares compounds with ATXN2 expr inh; MG-63 (6-TG R) 3D spheroid viability, PI/Hoechst imaging, 72 h; Potency, µM (doses to about 30.7 µM), most hits filed as inhibitors; 65 compounds, 50% hits
RD 3D tox: qHTS of pediatric cancer cell lines to identify multiple opportunities for drug repurposing: Orthogonal 3D viability screen for RD cells. 65 compounds, 50% hits. RD rhabdomyosarcoma 3D spheroid viability, PI/Hoechst imaging, 72 h. Potency, µM (top dose mostly 30.7 µM), hits mostly inhibitors. shares compounds with ATXN2 expr inh
Active calls of the source: *; i = inactive; u = inconclusive; x = no result given; ! = repeats disagree. Calls follow the shape of the dose curve; as a rule, active = well fitted curve in the direction sought with a large enough effect; inconclusive = small, poorly fitted or top-dose-only effect, or another doubt; inactive = no such curve, though single readings can be large; an effect the other way counts as inactive or inconclusive.

SMILES	Nrf2 ARE act	Nrf2 block	S2 tox	A549 tox-1	ATXN2 expr inh	others
COc1cc(OC)c(OC)cc1CNC(C)C(O)c1ccccc1 (stereo not drawn)	3%	-5%	i	x	-4%
Cc1ccsc1C(=O)C1CCCN(Cc2cnc(N)nc2)C1 (stereo not drawn)	0%	6%	i	-5%	4%
CNC(=O)N1N=C(c2ccc(N)cc2)c2cc3c(cc2CC1C)OCO3 (stereo not drawn)	x	x	x	x	87%
Cc1ccccc1C(=O)Nc1ccc(C(=O)OCc2cc(=O)n3nc(C4CC4)sc3n2)cc1	-1%	x	u	-20%	u
O=C(Nc1ccc2oc(-c3cccnc3)nc2c1)c1ccc(-c2cccc(Cl)c2)o1	4%	u	x	1%	x
Nc1nc(F)nc2c1ncn2[C@@H]1O[C@H](CO)[C@@H](O)[C@@H]1O	-1%	5.8µM*	i	-5%	1.7µM*!	FLuc enzyme inh=-2%;A549 tox-2=-21%;Nrf2 ARE inh=16µM*;SK-N-SH 3D tox=0.46µM*;SJ-GBM2 3D tox=0.29µM*;Daoy 3D tox=0.36µM*;TC32 3D casp=3.6µM*;TC32 spheroid=2µM*;MG63 spheroid=0.2µM*;RD 3D tox=1.4µM*
